Shown are actives, neighbours in structure and some others; about 1.1% of the full set was active somewhere.
p53 reactivation – re-activators of mutant p53 | actives 0.063% (n = 320,000) | H1299 p53-A138V BP100-luciferase reporter, luminescence, 24 h | AID 504706 | Potency, µM (top dose mostly 92.2 µM), actives largely listed as activators; further: nearly all actives have a fitted effect of over 45% in size
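p53-null H1299 cells stably carrying temperature-sensitive p53-A138V and a BP100-luciferase reporter were pinned with compounds (4-point, 1:5 series) and held 24 hrs at 37 deg C. Luminescence was read 10 min after detection reagent.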
gsp antagonist – antagonists of gsp mutant (McCune-Albright syndrome) | actives 0.4% (n = 340,000) | Potency, µM (series often up to 76.9 µM), most hits filed as inhibitors | gsp-mutant cells, cAMP HTRF, 30 min | AID 624288; calls by dose curve; cell line not stated here;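 further: intracellular cAMP measured with PDE inhibitor Ro 20-1724 present during compound exposure; nearly all actives have a fitted effect of over 65% in size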
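G418-selected cells were plated in DMEM/10% FBS for 16-24 h at 37C, then treated with compounds plus the PDE inhibitor […] (300 uM solution added) for 30 min at 37C. Intracellular cAMP was measured by HTRF after 30 min lysis at room temperature.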
RXFP1 antagonist – antagonists of human relaxin receptor RXFP1; Q9HBX9; HEK293-RXFP1, relaxin-stimulated cAMP HTRF, 30 min; active compounds read low; activity change, negative = inhibition, % at 57.5 µM; actives 0.59% (n = 350,000);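 active means activity change of -60% or lower, but not beyond a set lower limit; inconclusive means change between -60% and -40%, or beyond the set limit; inactive means change above -40%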
Tb PFK inh – inhibitors of T. brucei phosphofructokinase. O15648. T. brucei PFK, ADP-Glo luminescence. Potency, µM (doses to about 57.5 µM), actives largely listed as inhibitors. actives 0.17% (n = 330,000); further: nearly all actives have a fitted effect of over 60% in size
Target sequence (O15648 whole entry, looked up): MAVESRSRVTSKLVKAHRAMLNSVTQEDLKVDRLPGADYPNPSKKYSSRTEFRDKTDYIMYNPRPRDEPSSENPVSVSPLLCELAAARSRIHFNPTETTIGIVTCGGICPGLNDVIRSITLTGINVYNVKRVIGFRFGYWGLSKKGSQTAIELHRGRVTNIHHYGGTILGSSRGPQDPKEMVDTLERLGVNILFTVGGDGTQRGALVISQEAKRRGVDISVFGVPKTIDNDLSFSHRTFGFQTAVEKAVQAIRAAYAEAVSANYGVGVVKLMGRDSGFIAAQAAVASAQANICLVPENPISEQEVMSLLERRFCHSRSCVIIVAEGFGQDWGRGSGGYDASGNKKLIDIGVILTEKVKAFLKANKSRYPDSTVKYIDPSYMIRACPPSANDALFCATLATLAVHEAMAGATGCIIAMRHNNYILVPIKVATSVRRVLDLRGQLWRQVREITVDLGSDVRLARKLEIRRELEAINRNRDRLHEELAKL
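1.25 nM PFK with 0.5 mM F6P and 0.1 mM ATP in 0.1 M TEA pH 8.0, 5 mM MgCl2, incubated 45 min at room temperature; ADP measured by ADP-Glo luminescence; compounds titrated up to 57 uM.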
RXFP1 ag – RXFP1 (human) receptor agonism. actives 0.3% (n = 370,000). Potency, µM (series often up to 57.5 µM), actives largely listed as activators. HEK293T-RXFP1 cAMP TR-FRET, 30 min; response scale: percent of porcine relaxin response, buffer zero. Q9HBX9; further: nearly all actives have a fitted effect of over 60% in size
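HEK293 cells stably expressing RXFP1, treated 30 min at 37C with compounds plus PDE4 inhibitor Ro 20174; cAMP measured by HTRF TR-FRET. Normalized to buffer and 29 nM porcine relaxin; EC50 by Hill fit.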
gsp ag – agonists of gsp mutant (McCune-Albright syndrome); gsp mutant cells, cAMP HTRF, 30 min; Potency, µM (highest dose often 76.9 µM), usual class: activators; actives 0.13% (n = 340,000); active means well fitted activation curve with a large enough effect; inconclusive means small, poorly fitted or top-dose-only effect, or another doubt; inactive means no such curve, though single readings can be large or run the other way; cell line not stated here;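 further: phosphodiesterase inhibitor Ro 20-1724 added with compounds to block cAMP breakdown; nearly all actives have a fitted effect of over 60% in size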
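Cells stably selected in G418 were plated at 2000/well, grown 16-24 hr, then given compounds in DMSO with the PDE inhibitor […] (300 uM solution added) for 30 min at 37C; cAMP was read by HTRF.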
A number is an active result; - = inactive; ? = inconclusive; . = no result given; + = active, no number; [ ] = another dose, or the depositor's remark. Unless noted, the call rests on the fitted dose curve; in most records, active means well fitted curve in the direction sought with a large enough effect; inconclusive means small, poorly fitted or top-dose-only effect, or another doubt; inactive means no such curve, though single readings can be large; an effect the other way counts as inactive or inconclusive.

SMILES	p53 reactivation	gsp antagonist	RXFP1 antagonist	Tb PFK inh	RXFP1 ag	gsp ag
CCOC(=O)c1c(C)n(-c2ccccc2)c2ccc(OC(=O)c3ccccc3NC(=O)C(C)C)cc12	.	.	-	.	-	.
CCC(NC(=O)Nc1nnc(C(F)(F)F)s1)(C(F)(F)F)C(F)(F)F	-	4.47µM	-	-	-	-
FC(F)(F)c1ccccc1/C=N/N1CCN(Cc2ccccc2)CC1	-	-	-	-	-	-
C/C(=N\NC(=O)C(=O)Nc1cccc(Cl)c1)c1ccncc1	-	-	.	-	-	-
O=C(CNC(=O)c1ccccc1Br)N/N=C/c1ccccc1O	-	-	-	-	-	-[15.4 µM]
CN(C)CCCNC(=S)N(Cc1cccs1)Cc1cc2cc3c(cc2[nH]c1=O)OCCO3	-	-	-62.7	-	-	?
Cc1nc2ccccc2n1CC(O)COc1ccc(C(=O)O)cc1 (stereo unspecified)	.	.	-	.	-	.
O=C(Nc1sc2c(c1C(=O)O)CCCCC2)c1ccccc1	-	-	-	-	-	?
CCOc1ccc2nc(NC(=O)C3(C)CC3(Br)Br)sc2c1 (stereo unspecified)	.	?	-84	.	.	-
COC(=O)c1cc2c(=O)c3ccccc3oc2nc1/C=C/N(C)C	-	35.5µM	-	-	-	-[15.4 µM]
COc1cccc(-c2nc(SCC(=O)Nc3nc(-c4ccccc4)c(C)s3)[nH]c(=O)c2C#N)c1	-	-	-71	-	-	-[15.4 µM]
COCCNC(=O)c1cc(-c2ccc3c(c2)OCO3)on1	20µM	-	-	-	-	-
CC(=O)Nc1c(OC(C)=O)ccc2c(C)cc(=O)oc12	-	-	-	-	-	-
CCCCCCCCNc1ncnc2ccccc12	-	0.891µM	-	-	-	-
CN(C)c1ccc(CC(=O)c2nc3ccccc3s2)cc1	?	-	-	-	-	-
c1ccc(-c2nnc(-c3ccccn3)nc2NC2CCCCC2)cc1	35µM	-	-	-	-	-[15.4 µM]
COC(=O)c1cc(NC(=O)Cn2c(=O)oc3ccccc32)cc(C(=O)OC)c1	-	-	-	-	-	-
Nc1ccc(-c2cc3ccccc3oc2=O)cc1	.	-	-	-	-	-[15.4 µM]
CCC(=O)N1CCN(c2ccc(NC(=O)c3cc4ccccc4o3)cc2Cl)CC1	-	20µM	-	-	-	-
CC(C)c1nnc(NC(=O)c2nc(S(=O)(=O)Cc3ccc(F)cc3)ncc2Cl)s1	-	28µM	?	-	-	-[15.4 µM]
S=c1[nH]nc(-c2ccccc2)c2ccccc12	-	-	-84	-	-	?
Cc1ccc(/C=C2\SC(=S)N(CCC(=O)NNC(=O)c3ccncc3)C2=O)cc1	-	39.8µM	-	-	-	-[15.4 µM]
CC1=C/C(=N\OS(=O)(=O)c2ccccc2)C(C)=CC1=O	-	28µM	?	-	-	-
O=C(O)c1cc(-c2cccs2)nc2ccc(F)cc12	-	-	-	-	?	25µM
CN1C(=O)/C(=C/c2ccccc2F)Sc2ccc(C(=O)N3CCCC3)cc21	-	28µM	-	-	-	-
SMILES	p53 reactivation	gsp antagonist	RXFP1 antagonist	Tb PFK inh	RXFP1 ag	gsp ag
CCc1nnc(NC(=O)c2nc(S(=O)(=O)Cc3ccccc3)ncc2Cl)s1	-	?	-	-	-	-[15.4 µM]
Cc1ccccc1S(=O)(=O)Cc1ccc(C(=O)NC2CCCC2)o1	-	-	-	-	-	-
Cc1ccc(/C=N/n2c(-c3cccnc3)n[nH]c2=S)s1	-	7.9µM	-	-	-	-
CCN(CC)CCCNC(=S)N1CCN(c2nc(-c3ccc(F)cc3)cs2)CC1	.	-	-74	-	-	-[15.4 µM]
COc1cccc(NC(=S)NC(=O)/C=C/c2ccco2)c1	?	-	-	-	-	-[15.4 µM]
CC(C)(CNC(=S)NCCc1ccccc1)CNC(=S)NCCc1ccccc1	-	35.5µM	-	-	-	-
COc1ccc2c(c1)O[C@@H](c1cccc(C(F)(F)F)c1)[C@H](OC(=O)Nc1ccc(OC(F)F)cc1)C2=O	-	11µM	.	-	-	-
CN(Cc1ccccc1Cl)C(=O)C1CCC(=O)N(C2CCCCCC2)C1 (stereo unspecified)	.	-	-	-	-	-
CCSc1nnc(NC(=O)c2nc(S(=O)(=O)Cc3ccc(F)cc3)ncc2Cl)s1	-	40µM	?	-	-	-[15.4 µM]
Cc1ccc(CCNC(=O)c2c3c(nc4ccccc24)C(=O)N(C2CCCCC2)C3)cc1	.	.	-72	.	-	.
CC(C)C1C(=O)N(Cc2cn(CCC3OCCO3)nn2)CCS(=O)(=O)N1Cc1ccc(-c2ccc(F)nc2)cc1 (stereo unspecified)	.	.	-	.	.	-
O=C1c2[nH]nc(-c3ccc(F)cc3)c2C(c2ccccc2F)N1c1ccccc1 (stereo unspecified)	.	.	-68.5	.	-	.
Cc1cccc(C)c1OCc1cc(C(=O)N2CC3C[C@@H]4CC2C[C@H](C3)C4)no1	-	-	-	-	-	-
O=C(c1ccc2c(c1)N(Cc1ccccc1Cl)C(=O)c1ccccc1S2)N1CCCC1	.	.	-68	.	-	.
COc1ccc(OC)c(NC(=O)CSc2nc(O)cc(=O)n2CC(C)C)c1	-	-	-79.8	-	.	-
Cc1ccccc1S(=O)(=O)Cc1ccc(C(=O)NC2CCCCCC2)o1	-	-	-	-	-	-
O=C(COc1ccc2c(c1)oc(=O)c1ccccc12)NCCCN1CCOCC1	-	+	-	-	-	-
c1ccc(CCNc2ncnc3ccccc23)cc1	-	-	-	-	-	-
S=c1[nH]c2nc(Cl)c(Cl)nc2[nH]1	.	.	-	.	.	12.6µM
Cc1ccc(S(=O)(=O)Nc2c(O)ccc3ccccc23)cc1	.	-	-	.	.	-
CCN(CC)C(=O)C1CCCN(c2ccc([N+](=O)[O-])cc2/C=N/NC(=O)c2cccc(O)c2)C1 (stereo unspecified)	-	?	.	-	-	-
CNc1nc(-c2ccccn2)nnc1-c1ccccc1	?	-	-	-	-	-
O=C(CSc1nnc(CNC(=O)c2ccco2)o1)c1ccccc1	-	-	-	-	-	-
CC(CC(=O)N1CCN(c2cccc(Cl)c2)CC1)S(=O)(=O)c1ccc2c(c1)NC(=O)CO2 (stereo unspecified)	-	28µM	-	-	-	-
CCc1ccccc1NC(=O)Nc1ccc2snnc2c1	.	.	.	.	-	.
CC#C[C@]1(O)CC[C@H]2[C@@H]3CCC4=CC(=O)CCC4=C3[C@@H](c3ccc(N(C)C)cc3)C[C@@]21C	-	35µM	-	-	-	.

Assay outcomes as filed in PubChem BioAssay.
